# TbPYK inhibitor: T. brucei pyruvate kinase inhibition | TbPYK enzyme, Kinase-Glo Plus ATP luminescence, 45 min | Potency, µM (highest dose often 76.8 µM), for inactives: at the top dose activity, negative = inhibition, most hits filed as inhibitors | AID 624173 | 410,000 tested, 0.12% active; note: % is set by controls: 0 for no effect and ±100 for the full control effect; nearly all actives have a fitted effect of over 50% in size
#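 ADP (130 uM final) triggers the TbPYK reaction after compound addition; incubation is 45 min at room temperature. Kinase-Glo Plus is then added and luminescence imaged. Normalized data are fitted to concentration-effect curves.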
# NS1 function inh: influenza NS1 inhibition | Potency, µM (doses to about 46.1 µM), without a hit: at the top dose activity, positive = more growth | AID 2326 | 270,000 tested, 0.4% active; calls by dose curve; note: actives are rising curves; nearly all actives have a fitted effect of over 50% in size
#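 Compounds were scored for reversing the slow growth caused by influenza A NS1 in S. cerevisiae, measured by optical density at 600 nm. Assay medium contained 2% galactose at pH 6.0; NS1-free yeast of the same strain were the positive control.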
# LmPK inh: LmPK (Leishmania mexicana) enzyme inhibition | Q27686 | purified LmPK, Kinase-Glo ATP luminescence, 1 h | Potency, µM (doses to about 57.5 µM), inactives show top-dose activity change, negative = inhibition, usual class: inhibitors | 290,000 tested, 0.37% active | AID 1721; note: % is set by controls: 0 for no effect and ±100 for the full control effect
# Target sequence (Q27686 whole entry, looked up): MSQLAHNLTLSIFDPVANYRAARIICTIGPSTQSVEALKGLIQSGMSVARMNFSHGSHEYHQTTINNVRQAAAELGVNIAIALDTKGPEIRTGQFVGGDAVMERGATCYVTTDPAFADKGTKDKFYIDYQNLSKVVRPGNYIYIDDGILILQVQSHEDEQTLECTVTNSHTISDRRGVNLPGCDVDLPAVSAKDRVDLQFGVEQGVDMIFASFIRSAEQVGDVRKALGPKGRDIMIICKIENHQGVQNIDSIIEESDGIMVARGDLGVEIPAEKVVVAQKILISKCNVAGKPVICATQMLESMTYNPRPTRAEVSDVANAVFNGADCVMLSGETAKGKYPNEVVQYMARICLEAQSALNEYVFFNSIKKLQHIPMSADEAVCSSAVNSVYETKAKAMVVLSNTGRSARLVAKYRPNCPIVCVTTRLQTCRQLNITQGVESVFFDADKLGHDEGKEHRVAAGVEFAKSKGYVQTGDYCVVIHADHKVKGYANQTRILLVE
#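 In 50 mM imidazole pH 7.2 with 7 mM MgCl2, LmPK (0.1 nM) turned over PEP (0.5 mM) and ADP (0.1 mM) for 1 h at room temperature. Luciferase read-out of ATP.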
# RE007 growth inh: less growth of the S. pombe RE007 Vpr strain | S. pombe RE007 Vpr strain, BacTiter-Glo ATP luminescence, 24 h | Potency, µM (highest dose often 92.2 µM), without a hit: at the highest dose activity change, negative = less growth, actives largely listed as inhibitors | 360,000 tested, 0.21% active | AID 651644; active = well fitted falling curve with a large enough effect; inconclusive = small, poorly fitted or top-dose-only effect; inactive = no such curve, though single readings can be large or run the other way; note: % is set by controls: 0 for no effect and ±100 for the full control effect; nearly all actives have a fitted effect of over 50% in size
#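 Fission yeast RE007 carrying one integrated HIV-1 vpr copy, seeded at OD 0.01 in PMG+AL medium with 23 nL pinned compound. Grown 24 h at 30 degrees; viability read by BacTiter-Glo luminescence after 5 min.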
# AMA1 RON2 block: disrupts binding of P. falciparum AMA1 to RON2 | AlphaScreen AMA1-biotinylated RON2 peptide binding | Potency, µM (doses to about 58.2 µM), inactives show at the top dose activity change, negative = inhibition, actives largely listed as inhibitors | 360,000 tested, 0.2% active | AID 720542;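 note: 0% = vehicle wells and -100% = peptide control; nearly all actives have a fitted effect of over 45% in size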
#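 AMA1 (3D7) with his tag at 25 nM final met compounds first, then biotinylated RON2 peptide at 25 nM; detection used donor plus acceptor beads, 10 µg/mL apiece, read by AlphaScreen after 30 min at room temperature.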
# * = called active by the depositor; ? = inconclusive; . = no result given; [ ] = remark or other dose. Hits are enriched below; roughly 0.92% of the tested compounds scored in any of these assays. Unless noted, calls come from the whole dose curve; as a rule, active = well fitted curve in the direction sought with a large enough effect; inconclusive = small, poorly fitted or top-dose-only effect, or another doubt; inactive = no such curve, though single readings can be large; an effect the other way counts as inactive or inconclusive. Potency is the fitted concentration of half-maximal effect.
SMILES,TbPYK inhibitor,NS1 function inh,LmPK inh,RE007 growth inh,AMA1 RON2 block
CCCCn1c(-c2ccc([N+](=O)[O-])cc2)n[nH]c1=S,1.12µM*,-1.9%,?,9.6%,-3.6%
CCn1nc(CC(=O)Nc2nnc(CC(=O)N3CCOCC3)s2)c2ccccc2c1=O,-4.1%,-1.5%,-1.9%,5.2%,10.7%
CCOC(=O)c1c(C)n(-c2ccc(C)cc2)c2c(C(C(C)=O)C(=O)O)c(Br)c(O)c(O)c12 (stereo unspecified),-24.8%,10.7%,-28.7%,2.2%,-26.3%
CN(C)CCOC1=Cc2ccccc2Sc2ccc(Cl)cc21,-3.8%,.,.,.,.
COc1ccc(N=C2S/C(=C\c3ccco3)C(=O)N2CC(C)C)cc1,3.3%,6.8%,2.8%,?,-6.9%
Cc1ccccc1-n1c(-c2ccoc2C)n[nH]c1=S,?,7.3%,28.2µM*,-1.0%,19.1%
Cc1c(-c2cccc(NC(=O)Nc3ccccc3)c2)nc2ncccn12,-10.0%,.,.,.,.
COc1ccc(CCNC(=O)CCc2c(C)nc3c(c(C)nn3-c3ccccc3)c2C)c(OC)c1,-1.3%,.,.,.,.
Cc1ccc(SC2=C(N(C)C)C(=O)c3ccccc3C2=O)cc1,-18.7%,.,.,?,8.91µM*
CCOC(=O)c1c(NC(=S)Nc2cc([N+](=O)[O-])ccc2OC)sc2c1CCCCC2,.,22.0%,1.3%,.,.
CCn1nc(CC(=O)Nc2nnc(CC(=O)N3CCCC3)s2)c2ccccc2c1=O,-1.0%,20µM*,-1.8%,-6.4%,29.0%
CCc1cc(-c2n[nH]c(=S)n2CC)cs1,10µM*,5.8%,-21.9%,41.9%,74.6%
CCOc1ccc(C(=O)Nc2cccc(C)n2)cc1,-13.9%,-9.0%,15.8µM*,?,-4.8%
COc1cccc(OC)c1C(=O)NC(C)C12CC3CC(CC(C3)C1)C2 (stereo unspecified),-0.9%,-50.8%,-2.6%,10µM*,-14.1%
COc1cccc(N2CCN(C3CC(=O)N(c4ccc(F)c(Cl)c4)C3=O)CC2)c1 (stereo unspecified),-8.1%,-5.2%,9.1%,28.2µM*,0.0%
CN1CCN(C2=Nc3ccccc3Sc3ccc(Cl)cc32)CC1,-4.3%,.,.,.,.
Cc1cc(N2C(=O)C=CC2=O)c([N+](=O)[O-])cc1C,28.2µM*,-36.0%,?,?,13.0%
CC1=NN(c2ccc(S(=O)(=O)O)cc2C)C(=[OH+])[C@H]1N=Nc1cc(S(=O)(=O)O)ccc1C(=O)O.O.[Cr],.,-0.3%,.,.,.
CCN1/C(=C/C=C/c2oc3ccc4ccccc4c3[n+]2CC)Oc2ccc3ccccc3c21,-13.6%,-77.8%,-16.5%,12.6µM*,?
Cn1c(=NC(=O)c2ccc(S(=O)(=O)N3CCCc4ccccc43)cc2)sc2cc(S(C)(=O)=O)ccc21,5.9%,11.7%,1.4%,2.7%,0.0%
O=C(Nc1ccc(Cl)cn1)c1ccccc1F,-7.5%,-18.4%,22.4µM*,-8.1%,4.2%
COc1cc2c(cc1N)-c1ccc(N)cc1C2,-24.4%,.,.,11.8%,3.98µM*
Cc1ccc(NC2=C(N3CCOCC3)C(=O)c3ccccc3C2=O)cc1,-4.1%,10.1%,-19.9%,?,23.8µM*
Cc1ccc(NC(=O)C(C)OC(=O)c2ccc(NS(=O)(=O)c3ccc(F)c(F)c3)cc2)cc1 (stereo unspecified),-5.0%,3.9%,0.7%,7.1%,10.6%
OC[C@H]1O[C@@H](n2cnc3c2NC=NC[C@H]3O)C[C@@H]1O,-15.8%,.,.,.,.
Cc1nc(-c2ccc(F)cc2)sc1CCNC(=O)c1ccco1,2.7%,.,.,.,.
O=S(=O)(O)OCC1OC(COS(=O)(=O)O)(C2(OS(=O)(=O)O)OC(CO)C(OS(=O)(=O)O)C(OS(=O)(=O)O)C2OS(=O)(=O)O)C(OS(=O)(=O)O)C1OS(=O)(=O)O (stereo unspecified),-3.3%,.,.,.,.
Cc1ccc2c(C)c(C(=O)N(Cc3ccc(N(C)C)cc3)C3CCS(=O)(=O)C3)oc2c1 (stereo unspecified),-5.6%,-34.9%,0.1%,0.1%,17.8µM*
Cc1ccc(N[C@H](c2ccccc2)c2ccc3cccnc3c2O)cc1,.,1.4%,.,.,.
